Experiment [1] relates to PRMT1 (protein arginine N-methyltransferase 1). Description: PRMT1 binders on small-molecule microarrays, primary screen, biochemical, small-molecule microarray, 635 nm fluorescence (AID 1088).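 Also: binding of Prmt1 protein to compounds spotted on small-molecule microarray slides.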 As to conditions: small-molecule microarray binding, higher = more signal.
Experiment [2] in a line: yeast growth modulation, basal conditions, primary screen, YJM789 clinical isolate, OD600, 24 h (AID 1089).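 Also: growth of clinical yeast isolate S. cerevisiae YJM 789 seeded 1000 cells per well; test concentration not given here.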 The conditions noted are these: S. cerevisiae YJM789 growth, higher = more signal, called active from +8 up or from −8 down.
Experiment [3] is described as follows: fission yeast growth modulation, primary screen, strain 972, OD600, 24 h, no modulator (AID 1090).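 Also: basal condition with compound alone and no growth modifier present; test concentration not given here.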 As to conditions: S. pombe 972 growth, higher = more signal, called active from +8 up or from −8 down.
Experiment [4] in a line: S. cerevisiae growth modulation with rapamycin, primary screen, strain BY4716, OD600, 96 h (AID 1091). Also: test concentration not given here. As to conditions: higher = more signal, called active from +8 up or from −8 down.
Experiment [5] deals with Torsin-1A-interacting protein 2 (Homo sapiens) (UniProt Q8NFQ8). Description: LULL1 binders on small-molecule microarray, primary screen, cell lysate, human LULL1 lysate, 635/667 nm fluorescence (AID 1092).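 Also: probe is lysate of COS7 cells overexpressing human LULL1; score merges per-feature 667 nm fluorescence with signal-to-noise.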 The conditions noted are these: hLULL1 lysate binding, 635 nm fluorescence, higher = more signal.
Chain of Torsin-1A-interacting protein 2 (Homo sapiens) (Q8NFQ8 whole entry, looked up): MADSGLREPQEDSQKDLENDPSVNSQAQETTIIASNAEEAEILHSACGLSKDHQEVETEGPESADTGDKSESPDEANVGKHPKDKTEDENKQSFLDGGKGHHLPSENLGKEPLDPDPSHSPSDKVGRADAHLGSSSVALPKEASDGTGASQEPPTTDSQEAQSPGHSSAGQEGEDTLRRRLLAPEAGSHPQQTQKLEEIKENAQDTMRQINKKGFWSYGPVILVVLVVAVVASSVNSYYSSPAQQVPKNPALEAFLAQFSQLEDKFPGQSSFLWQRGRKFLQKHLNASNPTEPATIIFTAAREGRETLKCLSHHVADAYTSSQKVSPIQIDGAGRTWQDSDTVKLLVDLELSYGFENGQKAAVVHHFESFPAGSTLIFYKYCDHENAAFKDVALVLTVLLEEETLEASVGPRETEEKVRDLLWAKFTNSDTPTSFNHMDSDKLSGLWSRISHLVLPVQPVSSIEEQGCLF
Experiment [6] can be described thus: E. coli growth modulation, two-sided OD650, primary screen, E. coli filamentation project, strain DRC41, 24 h (AID 1093).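 Also: MC1000 strain lacking acrAB efflux and sulA so SOS filamentation is blocked; test concentration not given here.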 The conditions noted are these: OD650, 24 h, higher = more signal, called active from +8 up or from −8 down.
The nature of experiment [7]: small-molecule microarray binders of probe aLefty2, primary screen, biochemical, biotinylated probe, 635/667 nm fluorescence (AID 1094).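 Also: score merges spot fluorescence near 667 nm with spot signal-to-noise ratio.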 As to conditions: higher = more signal.
Experiment [8] deals with Noggin (protein binding on small-molecule microarray). Description: Noggin binders on small-molecule microarray, primary screen, biochemical, 635/667 nm fluorescence (AID 1095).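 Also: score merges 667 nm feature fluorescence with signal to noise over triplicate slides.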 As to conditions: 635 nm fluorescence, higher = more signal.
Experiment [9] has as its target Neurogenic locus notch homolog protein 3 (Homo sapiens) (UniProt Q9UM47). Description: NOTCH3 binders on small-molecule microarray, primary screen, biochemical, 635/667 nm fluorescence (AID 1096). As to conditions: NOTCH3 binding, 635 nm fluorescence, higher = more signal.
Experiment [10] can be described thus: small-molecule microarray binders of probe aEGFR, primary screen, biochemical, biotinylated probe, 635/667 nm fluorescence (AID 1097).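 Also: probe is a biotinylated anti-EGFR antibody binding compounds printed on slides; score combines fluorescence near 667 nm and signal to noise of each spot.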 The conditions noted are these: higher = more signal.
The test system of experiment [11] is Plasmodium falciparum Sir2 (PF13_0152, Sir2A). Description: pfSir2 binders on small-molecule microarrays, primary screen, biochemical, small-molecule microarray, 635 nm fluorescence (AID 1098).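 Also: score merges spot fluorescence intensity with its signal-to-noise ratio.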 The conditions noted are these: small-molecule microarray binding, fluorescence 635 nm; higher = more signal.
The nature of experiment [12]: small-molecule microarray binders of probe aDKK1, primary screen, biochemical, biotinylated probe, 635/667 nm fluorescence (AID 1099).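 Also: score merges 667nm spot fluorescence with signal to noise across triplicate slides; reference of the scale not given here.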 The conditions noted are these: higher = more signal.
Experiment [13] is described as follows: small-molecule microarray binders of probe aCHRDL2, primary screen, biochemical, biotinylated probe, 635/667 nm fluorescence (AID 1100). The conditions noted are these: higher = more signal.
The nature of experiment [14]: splicing luciferase reporter signal modulators, primary screen, spliceosome inhibition project, cell-based, HEK293, splice +/- reporter (AID 1101).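 Also: HEK293 cells carrying a splicing-competent luciferase reporter gene; test concentration not given here.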 As to conditions: luminescence, 24 h, higher = more signal, called active from +8 up or from −8 down. A general note: A reporter such as luciferase makes a cellular process visible.
For experiment [15], the target named is Fibroblast growth factor 10 (Homo sapiens) (UniProt O15520). Description: FGF10 binders on small-molecule microarrays, primary screen, biochemical, small-molecule microarray, 635 nm fluorescence (AID 1102). The conditions noted are these: FGF10 binding, fluorescence 635 nm, higher = more signal.
Chain of Fibroblast growth factor 10 (Homo sapiens) (O15520 whole entry, looked up): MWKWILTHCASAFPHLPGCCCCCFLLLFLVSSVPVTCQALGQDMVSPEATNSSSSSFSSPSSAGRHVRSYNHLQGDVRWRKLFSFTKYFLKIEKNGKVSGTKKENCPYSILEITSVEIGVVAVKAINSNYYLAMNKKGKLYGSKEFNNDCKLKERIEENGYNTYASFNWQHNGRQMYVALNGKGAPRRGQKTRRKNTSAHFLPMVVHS
Experiment [16] relates to glycogen synthase kinase-3 (GSK3A per assay name; protocol says GSK3B). Description: GSK3 binders on small-molecule microarrays, primary screen, biochemical, small-molecule microarray, 635 nm fluorescence, GSK3A (AID 1103). Also: the record names both GSK3A and GSK3B. As to conditions: small-molecule microarray binding, fluorescence 635 nm; higher = more signal.
Experiment [17] concerns the target Epidermal growth factor receptor (Homo sapiens) (UniProt P00533). Description: EGFR binders on small-molecule microarrays, primary screen, biochemical, small-molecule microarray, 635 nm fluorescence (AID 1104).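 Also: score merges 667 nm emission intensity with spot signal to noise over triplicate slides.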 The conditions noted are these: EGFR binding, higher = more signal.
Experiment [18] concerns the target Follistatin-related protein 3 (Homo sapiens) (UniProt O95633). Description: FSTL3 binders on small-molecule microarrays, primary screen, biochemical, small-molecule microarray, 635 nm fluorescence (AID 1105).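 Also: score merges emission near 667 nm and signal to noise per printed spot across three slides.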 The conditions noted are these: FSTL3 binding, higher = more signal.
Experiment [19] deals with Dickkopf-related protein 1 (Homo sapiens) (UniProt O94907). Description: DKK1 binders on small-molecule microarrays, primary screen, biochemical, small-molecule microarray, 635 nm fluorescence scan (AID 1106).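 Also: score merges emission near 667 nm with signal to noise over three replicate slides.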 As to conditions: DKK1 binding, higher = more signal.
Chain of Dickkopf-related protein 1 (Homo sapiens) (O94907 whole entry, looked up): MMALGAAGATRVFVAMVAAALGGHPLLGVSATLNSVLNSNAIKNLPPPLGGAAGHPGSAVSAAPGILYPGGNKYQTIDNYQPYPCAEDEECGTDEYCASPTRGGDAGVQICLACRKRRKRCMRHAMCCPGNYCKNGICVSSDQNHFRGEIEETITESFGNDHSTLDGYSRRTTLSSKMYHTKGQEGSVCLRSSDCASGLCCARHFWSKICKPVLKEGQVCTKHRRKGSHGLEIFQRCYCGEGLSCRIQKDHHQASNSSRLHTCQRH
Experiment [20] concerns Inhibin beta A chain (activin A). Description: INHBA (activin A) binders on microarrays, primary screen, biochemical, small-molecule microarray, 635 nm fluorescence scan (AID 1107).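 Also: mouse activin A protein probed at 4.33 µg/mL on printed slides; score merges bound-protein fluorescence near 667 nm with spot signal-to-noise.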 The conditions noted are these: small-molecule microarray binding, higher = more signal.

Activity calls are given as the source filed them.

Chain of Epidermal growth factor receptor (Homo sapiens) (P00533 whole entry, looked up): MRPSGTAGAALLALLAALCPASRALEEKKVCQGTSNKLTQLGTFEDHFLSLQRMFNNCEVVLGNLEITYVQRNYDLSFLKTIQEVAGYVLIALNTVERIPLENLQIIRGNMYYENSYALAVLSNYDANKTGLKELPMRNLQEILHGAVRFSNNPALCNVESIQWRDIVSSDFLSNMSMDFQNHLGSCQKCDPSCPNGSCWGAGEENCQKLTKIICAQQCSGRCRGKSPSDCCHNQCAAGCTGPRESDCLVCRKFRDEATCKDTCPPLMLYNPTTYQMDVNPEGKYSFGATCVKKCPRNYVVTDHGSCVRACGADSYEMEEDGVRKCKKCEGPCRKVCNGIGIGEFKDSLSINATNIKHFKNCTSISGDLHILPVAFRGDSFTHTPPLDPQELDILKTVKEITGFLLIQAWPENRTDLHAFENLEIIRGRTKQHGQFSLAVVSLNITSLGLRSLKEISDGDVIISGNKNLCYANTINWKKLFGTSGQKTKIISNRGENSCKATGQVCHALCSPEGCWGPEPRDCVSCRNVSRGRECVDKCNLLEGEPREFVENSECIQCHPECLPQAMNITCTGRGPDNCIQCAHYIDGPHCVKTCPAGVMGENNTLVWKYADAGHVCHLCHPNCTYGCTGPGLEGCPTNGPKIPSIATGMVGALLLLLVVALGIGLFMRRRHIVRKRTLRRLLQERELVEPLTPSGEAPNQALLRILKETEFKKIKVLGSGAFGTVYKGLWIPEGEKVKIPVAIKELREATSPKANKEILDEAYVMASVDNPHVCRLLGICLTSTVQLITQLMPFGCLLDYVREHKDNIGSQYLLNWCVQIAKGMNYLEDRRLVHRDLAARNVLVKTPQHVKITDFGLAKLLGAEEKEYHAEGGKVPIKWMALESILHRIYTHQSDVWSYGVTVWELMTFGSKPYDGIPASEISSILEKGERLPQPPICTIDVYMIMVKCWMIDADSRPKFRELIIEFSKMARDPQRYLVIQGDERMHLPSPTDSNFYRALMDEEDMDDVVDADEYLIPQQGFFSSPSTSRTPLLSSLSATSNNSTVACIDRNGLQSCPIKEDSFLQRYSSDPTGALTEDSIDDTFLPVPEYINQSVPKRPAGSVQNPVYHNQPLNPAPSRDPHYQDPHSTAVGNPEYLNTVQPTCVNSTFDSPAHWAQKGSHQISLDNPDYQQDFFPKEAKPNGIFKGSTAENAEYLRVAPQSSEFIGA
Chain of Neurogenic locus notch homolog protein 3 (Homo sapiens) (Q9UM47 whole entry, looked up): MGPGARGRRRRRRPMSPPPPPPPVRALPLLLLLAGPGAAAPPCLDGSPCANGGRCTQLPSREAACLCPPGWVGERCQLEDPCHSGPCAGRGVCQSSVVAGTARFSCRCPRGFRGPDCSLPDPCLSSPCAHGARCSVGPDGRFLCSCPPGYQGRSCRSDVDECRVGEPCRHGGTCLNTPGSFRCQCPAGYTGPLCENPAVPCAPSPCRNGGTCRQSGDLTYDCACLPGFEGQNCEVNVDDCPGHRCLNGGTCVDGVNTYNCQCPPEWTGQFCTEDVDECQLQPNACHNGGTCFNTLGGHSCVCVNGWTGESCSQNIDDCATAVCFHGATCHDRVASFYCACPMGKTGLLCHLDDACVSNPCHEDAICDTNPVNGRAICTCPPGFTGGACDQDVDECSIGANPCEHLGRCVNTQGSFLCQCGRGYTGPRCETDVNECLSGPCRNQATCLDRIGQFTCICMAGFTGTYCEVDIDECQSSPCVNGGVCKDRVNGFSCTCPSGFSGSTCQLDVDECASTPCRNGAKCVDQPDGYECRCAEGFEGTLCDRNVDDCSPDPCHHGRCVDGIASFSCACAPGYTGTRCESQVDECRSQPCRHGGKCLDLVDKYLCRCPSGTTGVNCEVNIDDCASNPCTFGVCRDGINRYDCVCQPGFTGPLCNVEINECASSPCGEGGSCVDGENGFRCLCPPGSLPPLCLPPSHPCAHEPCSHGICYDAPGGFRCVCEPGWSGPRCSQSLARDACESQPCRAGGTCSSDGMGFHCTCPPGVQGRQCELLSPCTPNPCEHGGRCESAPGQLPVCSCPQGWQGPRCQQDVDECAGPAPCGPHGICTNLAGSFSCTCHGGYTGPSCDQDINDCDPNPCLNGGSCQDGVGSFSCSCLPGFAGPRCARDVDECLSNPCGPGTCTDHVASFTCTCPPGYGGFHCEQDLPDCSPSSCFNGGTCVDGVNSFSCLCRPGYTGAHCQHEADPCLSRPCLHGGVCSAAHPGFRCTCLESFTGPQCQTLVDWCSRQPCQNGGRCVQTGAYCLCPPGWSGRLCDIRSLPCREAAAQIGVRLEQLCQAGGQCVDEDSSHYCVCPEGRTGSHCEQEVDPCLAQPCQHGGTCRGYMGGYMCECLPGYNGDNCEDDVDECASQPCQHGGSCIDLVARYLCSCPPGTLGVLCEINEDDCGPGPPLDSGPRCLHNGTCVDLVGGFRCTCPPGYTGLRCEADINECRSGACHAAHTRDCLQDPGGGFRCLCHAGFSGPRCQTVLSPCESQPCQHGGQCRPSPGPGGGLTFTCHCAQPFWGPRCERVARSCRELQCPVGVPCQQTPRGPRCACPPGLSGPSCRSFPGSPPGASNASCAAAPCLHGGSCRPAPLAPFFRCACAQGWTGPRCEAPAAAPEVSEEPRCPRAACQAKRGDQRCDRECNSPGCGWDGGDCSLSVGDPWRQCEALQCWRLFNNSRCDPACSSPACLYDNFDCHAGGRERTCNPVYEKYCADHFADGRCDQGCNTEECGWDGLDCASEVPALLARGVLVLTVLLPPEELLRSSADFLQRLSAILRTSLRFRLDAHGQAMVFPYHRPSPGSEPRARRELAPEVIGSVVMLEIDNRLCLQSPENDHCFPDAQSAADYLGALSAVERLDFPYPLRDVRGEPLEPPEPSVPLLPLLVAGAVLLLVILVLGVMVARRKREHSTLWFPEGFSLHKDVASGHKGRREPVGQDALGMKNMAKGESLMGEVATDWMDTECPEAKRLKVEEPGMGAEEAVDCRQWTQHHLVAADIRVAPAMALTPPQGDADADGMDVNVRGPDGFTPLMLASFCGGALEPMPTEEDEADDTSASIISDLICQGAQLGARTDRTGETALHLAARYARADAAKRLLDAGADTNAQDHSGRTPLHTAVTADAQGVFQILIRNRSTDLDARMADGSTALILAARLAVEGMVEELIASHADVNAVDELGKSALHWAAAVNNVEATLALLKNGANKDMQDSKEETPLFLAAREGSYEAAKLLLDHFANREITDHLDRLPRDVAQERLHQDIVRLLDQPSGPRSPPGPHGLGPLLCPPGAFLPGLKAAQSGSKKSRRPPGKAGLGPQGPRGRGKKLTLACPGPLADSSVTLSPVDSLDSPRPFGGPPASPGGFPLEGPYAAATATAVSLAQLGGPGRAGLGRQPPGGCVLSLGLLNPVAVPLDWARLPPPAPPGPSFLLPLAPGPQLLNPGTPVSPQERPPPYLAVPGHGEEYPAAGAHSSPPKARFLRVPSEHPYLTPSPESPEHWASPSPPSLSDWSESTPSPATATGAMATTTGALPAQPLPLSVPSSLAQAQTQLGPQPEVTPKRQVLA
Chain of Follistatin-related protein 3 (Homo sapiens) (O95633 whole entry, looked up): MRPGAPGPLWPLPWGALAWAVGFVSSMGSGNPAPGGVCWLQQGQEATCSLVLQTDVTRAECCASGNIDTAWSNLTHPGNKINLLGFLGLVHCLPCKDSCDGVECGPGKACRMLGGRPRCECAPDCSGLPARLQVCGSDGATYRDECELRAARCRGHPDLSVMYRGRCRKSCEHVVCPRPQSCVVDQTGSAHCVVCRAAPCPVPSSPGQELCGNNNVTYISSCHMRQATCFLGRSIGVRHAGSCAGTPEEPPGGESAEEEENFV

As for `OCCCc1cc[n+](Cc2cccc(OC(F)(F)F)c2)cc1`, the composite z-score was 1.54 in [1]; 3.24 in experiment [5]; 0.2 in experiment [7]; 0.962 in experiment [8]; 1.04 in experiment [9]; -0.0084 in experiment [10]. The composite z-score in experiment [11] was found to be 1.67; in experiment [12], 0.237; in experiment [13] it was 0.526; in [15] it was 0.0895; in experiment [16], 0.873; in experiment [17], 0.0648. The composite z-score in [18] is 1.03; in experiment [19], 0.346; in experiment [20], 1.14. The z-score in [2] is -0.747 (inactive); in [3], -3.01 (inactive); in experiment [4] it was 0.71 (inactive); in [6], -1.65 (inactive); in [14], -0.109 (inactive).

Take `CN(C)CCCN1C(=O)[C@@]2(c3ccc([N+](=O)[O-])cc3)CC(=O)N(C3CCCCC3)[C@@H]2c2ccc(CO)cc21`: the composite z-score in [1] was -0.282; in experiment [5] it was -0.933; in experiment [7] it was -0.142; in experiment [8] it was -0.233; in experiment [9], -0.0488; in experiment [10] it was -0.103. In addition, the composite z-score in experiment [11] is -0.34; in experiment [12], -0.0972; in experiment [13], 0.196; in experiment [15], 0.835; in experiment [16] it was -0.808; in experiment [17] it was 0.108. Besides, the figures for the composite z-score in experiment [18], in [19] and in experiment [20] were -0.0207, -0.162 and 0.731, respectively. The z-score in experiment [2] is -1.34 (inactive); in [3], -1.09 (inactive); in experiment [4] it was -2.61 (inactive); in [6], -1.22 (inactive); in [14], -0.447 (inactive).

Turning to `CN(C)CCCC[C@@H]1NC(=O)[C@@H]2C[C@H](C(=O)NCCCCCCN)[C@H](c3ccc(O)cc3)N2C1=O`, the composite z-score is 1.18 in experiment [1]; 2.52 in experiment [5]; 0.892 in experiment [7]; 0.855 in experiment [8]; 0.526 in [9]; 0.678 in experiment [10]. Further, the composite z-score in [11] was determined as 0.812; in [12], 1.46; in experiment [13], 0.848; in [15], 0.987; in experiment [16], 1; in [17], 0.734. Also, the values for the composite z-score in experiment [18], in experiment [19] and in experiment [20] were 0.849, 1.05 and 1.41, respectively. The z-score in experiment [2] was 0.377 (inactive); in [3], -2.04 (inactive); in [4], 0.638 (inactive); in experiment [6], -0.47 (inactive); in [14], -0.0228 (inactive).

For the compound `O=C(NCC(O)CO)[C@@]1(Cc2ccccc2)N=C(c2ccc(OCCCO)cc2)O[C@H]1c1ccccc1` (stereo not given in full), the composite z-score in [1] is 0.814; in experiment [5] it was 3.57; in experiment [7] it was 0.491; in experiment [8] it was 0.431; in experiment [9] it was -0.376; in experiment [10], 0.298. The composite z-score in experiment [11] was 0.616; in experiment [12], 1.15; in [13] it was 1.36; in experiment [15], 0.698; in experiment [16] it was 0.591; in [17], -1.2. In addition, the values for the composite z-score in experiment [18], in experiment [19] and in [20] were -0.378, -0.72 and 0.661, respectively. The z-score in experiment [2] is -0.738 (inactive); in experiment [3], -0.456 (inactive); in experiment [4], -1.26 (inactive); in experiment [6], 1.62 (inactive); in experiment [14] it was -0.395 (inactive).

Consider `CCCCC(=O)N(Cc1ccccc1F)[C@@H]1CC(C(=O)NCCO)=C[C@H](Oc2c(I)cc(CO)cc2OC)[C@H]1O`, for which the composite z-score in [1] was 1.54; in experiment [5] it was 1.83; in experiment [7], -0.0718; in experiment [8] it was 2.04; in experiment [9], 1.04; in experiment [10], 0.0209. Moreover, the composite z-score in experiment [11] was 1.09; in [12], -0.22; in experiment [13], -0.327; in experiment [15], 1.46; in [16], 1.34; in experiment [17] it was 0.91. Moreover, the composite z-score in experiment [18] stood at 1.13; in experiment [19], 1.96; in [20] it was 0.535. The z-score in [2] is 0.41 (inactive); in experiment [3], -1.91 (inactive); in experiment [4], -1.02 (inactive); in experiment [6], 0.772 (inactive); in experiment [14], -0.0457 (inactive).

The record behind these values is PubChem BioAssay.
